From PubChem BioAssay (NCI) come the findings set out here.

Compounds without any hit were thinned out: in the full panel of roughly 83,000, 20% have a hit.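 Cells were grown in 96-well plates and exposed to the test compound at a single concentration for 48 hours; results are reported as percent growth, with values below 10 considered active.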 Calls of active or inactive are those of the source.

The subject of the assay is NCI/ADR-RES ovarian. The experiment in a line: NCI-60 one-dose screen, 48 h (100 = growth as untreated, 0 = no growth, -100 = all killed). Particulars: 10 µM.
For the compound `CCc1ccc(-c2ccc(-n3nc(C)c4c(N)nc(Cc5ccccc5)nc43)cc2)cc1`, the growth is 38.4% (inactive).
The figure for `O=C(Nc1ccc(F)cc1)c1cc2ccccc2cc1O` is 75.9% (inactive); for `O=C(CCCCNC(=O)c1nc(-c2ccccc2)n(-c2ccccc2)n1)NO` it is 87.6% (inactive).
The figure for `COc1cc(-c2nn(-c3ccc(NC(=O)NCCNS(=O)(=O)c4ccc(F)cc4)cc3)cc2-c2ccncc2)ccc1Cl` is 79.2% (inactive); for `O=C(Nc1ccc2c(O)cc(S(=O)(=O)O)cc2c1)c1ccc([N+](=O)[O-])cc1` it is 100% (inactive); for `COC(=O)C1(O)NC(=C(C#N)C#N)C(C#N)=C1C(=O)c1ccc(OC)c(OC)c1` (stereo unspecified) it is 106% (inactive).
In the case of `C=CCn1c(SCC(=O)Nc2ccc(C(=O)/C=C/c3ccc(OC)cc3)cc2)nnc1-c1ccc(OC)c(OC)c1` it was 86.4% (inactive); in that of `COc1cc(NC(=O)Nc2cnc(Nc3ccc(N4CCOCC4)cc3)nc2Oc2cccc(OC)c2)cc(OC)c1`, 61% (inactive); in that of `O=C(CCl)Nc1ccc(Cc2ccc(NC(=O)CCl)cc2)cc1`, 2.83% (active).
Regarding `Cc1cc(SCc2ccccc2)nc(N)n1`, the growth was 105% (inactive).
In the case of `O=C(Nc1nc(-c2ccccc2)nc2c1sc(=S)n2-c1ccccc1)C(F)(F)F` it was 95.7% (inactive).
In the case of `O=C(CSc1nnc(-c2ccc(Cl)cc2)o1)Nc1ccc(C(=O)/C=C/c2ccc(Cl)cc2)cc1` it was 96.4% (inactive); in that of `CN(C)CCN(Cc1ccccc1)c1ccc2ccccc2n1`, 94.2% (inactive); in that of `CCN(CC)CCOc1cccc2c1C(=O)c1cccc(OCCN(CC)CC)c1C2=O`, 86.5% (inactive).
The figure for `O=C(NCCCNS(=O)(=O)c1ccc(Cl)cc1)Nc1ccc(-n2cc(-c3ccncc3)c(-c3ccc(Cl)c(O)c3)n2)cc1` is 76.8% (inactive); for `NC(N)=N/N=C(\c1ccccc1)C(O)c1ccccc1` (stereo unspecified) it is 111% (inactive); for `N#CC1=C(N)Oc2cc(N)ccc2C1c1cccnc1` (stereo unspecified) it is 96.2% (inactive).
For the compound `CCOC(=O)c1cc(C(=O)c2cc(OC)cc(OC)c2)n2nc(C)ccc12`, the growth was 19.5% (inactive).
The figure for `COc1cc(C)ccc1Oc1nc(Nc2ccc(N3CCOCC3)cc2)ncc1NC(=O)Nc1cc(C(F)(F)F)cc(C(F)(F)F)c1` is 46.6% (inactive).
The figure for `COc1ccc(/C=C2\CCCC3C2=Nc2ccccc2NC3c2ccc(OC)cc2)cc1` (stereo unspecified) is 86.2% (inactive); for `CCN(CC)CC(=O)N(CC)c1ccc(C)c(Cl)c1` it is 102% (inactive).
In the case of `O=C(CC(CC(=O)c1ccccc1)c1ccccc1O)c1ccccc1` it was 92.1% (inactive); in that of `C=C(C)[C@@H]1CC[C@]2(COCCC#N)CC[C@]3(C)[C@H](CC[C@@H]4[C@@]5(C)Cc6c([nH]c7ccccc67)C(C)(C)[C@@H]5CC[C@]43C)[C@@H]12`, 98.1% (inactive); in that of `Fc1ccc2[nH]cc(-c3nc(-c4ccsc4)cs3)c2c1`, 80.8% (inactive).
On to `COc1cc(-c2nn(-c3cccc(NC(=O)CCN4CCN(Cc5ccccc5)CC4)c3)cc2-c2ccncc2)ccc1Cl`, for which the growth is -21.4% (active).
In the case of `Cc1cc(=O)n2nnc3cc(Cl)c(Cl)cc3n12` it was 101% (inactive); in that of `O=C(/C=C/C=C/c1c(C2CC2)nc2ccccc2c1-c1ccc(F)cc1)c1cccs1`, 22.9% (inactive).
In the case of `CC(=O)[C@H]1CC[C@]2(C)[C@@H]1CC[C@@H]1[C@@]3(C)CC(CCC#N)(CCC#N)C(=O)C(C)(C)[C@@H]3CC[C@]12C` it was 90.5% (inactive); in that of `CCNCC(=O)Nc1ccc(C(=O)OCC)cc1`, 103% (inactive).
The figure for `S=C(NCc1ccccc1)NCc1ccccc1` is 99.5% (inactive); for `NNC(=O)Oc1c(Cl)cc(Cl)cc1[N+](=O)[O-]` it is 101% (inactive).
On to `CN1CCN(CCC(=O)Nc2cccc(-n3cc(-c4ccncc4)c(-c4ccc(Cl)c(O)c4)n3)c2)CC1`, for which the growth is 29.7% (inactive).
The figure for `O=S(=O)(O)c1cccc(Nc2ccc3ccccc3c2)c1` is 97.4% (inactive); for `CCN(CC)CCOc1ccc2c(c1O)C(=O)c1ccccc1C2=O` it is 72% (inactive).
On to `S=C(SSC(=S)N(c1ccccc1)c1ccccc1)N(c1ccccc1)c1ccccc1`, for which the growth is 105% (inactive).
The figure for `CN1CCN(CC(=O)Nc2cccc(-n3cc(-c4ccncc4)c(-c4ccc(Cl)c(O)c4)n3)c2)CC1` is 42.2% (inactive).
